Reference: the supplement of paper PMC13380429
A number with no mark means an inactive call.

System: Vero E6 infected with SARS-CoV-2
Assay: inhibition of SARS-CoV-2 cytopathic effect; higher = more antiviral protection, active = above 15
Settings: 8.33 nM; 48 h

Row | Compound | inhibition of SARS-CoV-2 cytopathic effect [%]
1 | O=C(O)Cc1ccc(OCCNC[C@H](O)c2ccccc2)cc1 | 3.11
2 | C[N+]1(C)CCCC(OC(=O)C(O)(c2ccccc2)c2ccccc2)C1 (stereo not given) [mepenzolate] | -0.16
3 | O=P(O)(O)C(O)(Cc1cnc2ccccn12)P(=O)(O)O [minodronic-acid] | -1.07
4 | COc1ccc2cccc(N3CCN(CCNC(=O)c4ccc(F)cc4)CC3)c2c1 | -0.57
5 | CO/N=C(\C(=O)N[C@@H]1C(=O)N2C(C(=O)OCOC(=O)C(C)(C)C)=C(/C=C\c3scnc3C)CS[C@H]12)c1csc(N)n1 [cefditoren-pivoxil] | -0.15
6 | Cc1ccc(-c2csc3ncnc(SCCC(=O)O)c23)cc1 | 6.66
7 | Cn1c2c(c3ccccc31)CCNCC2 | 2.27
8 | CCOC(=O)c1ccc(C#Cc2ccc3c(c2)C(C)(C)CCS3)nc1 [tazarotene] | 0.89
9 | C[C@H](CCC(=O)O)[C@H]1CC[C@H]2[C@@H]3[C@@H](O)C[C@@H]4C[C@H](O)CC[C@]4(C)[C@H]3CC[C@]12C [ursodiol] | 1.77
10 | Nc1nc(OCC2CCCCC2)c2nc[nH]c2n1 | 0.95
11 | CNC1CC(c2ccc(Cl)c(Cl)c2)c2ccccc21 (stereo not given) [indatraline] | 0.4
12 | CCCN(CCC)CCc1cccc2c1CC(=O)N2 [ropinirole] | -0.55
13 | OC(CCN1CCCCC1)(c1ccccc1)C1CC2C=CC1C2 (stereo not given) [biperiden] | -0.07
14 | O=C([O-])c1ccccn1.O=C([O-])c1ccccn1.O=C([O-])c1ccccn1.[Cr+3] [chromium-picolinate] | 3.76
15 | CN1[C@@H]2C[C@@H](O)C[C@H]1[C@@H]1O[C@@H]12 [scopine] | -0.43
16 | O=c1nc2ccccc2c2n1CC(CN1CCN(c3ccccc3)CC1)N2 (stereo not given) | 5.11
17 | CC(C)NCC(O)COc1cccc2[nH]ccc12 (stereo not given) [pindolol] | 0.875
18 | O=C(O)Cc1ccc(CCNS(=O)(=O)c2ccc(Cl)cc2)cc1 [daltroban] | 3.04
19 | NC[C@H]1O[C@H](O[C@H]2[C@H](O[C@@H]3O[C@H](CO)[C@@H](O)[C@H]3O)[C@@H](O)[C@H](N)C[C@@H]2N)[C@H](N)[C@@H](O)[C@@H]1O [ribostamycin-sulfate] | -0.235
20 | CC12CCC(C(=O)N(CCCCN3CCN(c4ccccn4)CC3)C1=O)C2(C)C (stereo not given) [piricapiron] | -0.34

Row | Compound | inhibition of SARS-CoV-2 cytopathic effect [%]
21 | COc1cccc(C=NCCN=Cc2cccc(OC)c2[O-])c1[O-].[Cl-].[Mn+3] | 1.86
22 | CC(=O)Nc1nnc(S(N)(=O)=O)s1 [acetazolamide] | -1.99
23 | CC(=O)Nc1ccc(CC(=O)O)cc1 [actarit] | -0.52
24 | Fc1ccc(C(OCCN2CCN(CCCc3ccccc3)CC2)c2ccc(F)cc2)cc1 [vanoxerine] | -0.72
25 | Cc1cccc(Cc2c[nH]cn2)c1C [detomidine] | -0.01
26 | O=C(NS(=O)(=O)c1ccc(Br)s1)c1ccc(Cl)cc1Cl [tasisulam] | 5.25
27 | Oc1ccc2c3c1O[C@H]1[C@@H](O)CC[C@@]4(O)[C@@H](C2)N(CC2CCC2)CC[C@]314 [nalbuphine] | 0.43
28 | CN1C(C)(C)CCCC1(C)C [pempidine] | -0.7
29 | O=C(O)c1cc(=O)c2c(OCC(O)COc3cccc4oc(C(=O)O)cc(=O)c34)cccc2o1 [cromoglicic-acid] | -0.04
30 | O=C(O)[C@H]1CC[C@H](c2cc3cccnc3c(-c3cccc(F)c3)n2)CC1 | -2.36
31 | C=CCNc1ncnc2ccc(Br)cc12 | 5.36
32 | CCN(CC)CCOCCOC(=O)C(CC)(CC)c1ccccc1 [oxelaidin] | 0.15
33 | CCOc1ccc(-c2ccc(Cn3c(CC(C)(C)C(=O)O)c(SC(C)(C)C)c4cc(OCc5ccc(C)cn5)ccc43)cc2)cn1 | 0.1
34 | COc1ccccc1Oc1c(NS(=O)(=O)c2ccc(C)cn2)nc(-c2ccncc2)nc1OC | 2.09
35 | Cc1cc(NC(=O)C(c2ccccc2)N2CCCc3ccccc32)no1 (stereo not given) | -0.92
36 | C=C1/C(=C\C=C2/CCC[C@]3(C)[C@@H]([C@H](C)/C=C/C=C/C(O)(CC)CC)CC[C@@H]23)C[C@@H](O)C[C@@H]1O [seocalcitol] | -2.2
37 | COc1cccc(-n2nc(C(=O)O)cc2-c2ccc(C3CCCCC3)c(Cl)c2)c1 | 1.66
38 | COc1ccc(CNC(=O)c2sc3nc(C)cc(C)c3c2N)cc1 | 2.93
39 | CNc1cc2c(Nc3cccc(Br)c3)ncnc2cn1 | -0.58
40 | CCCNC(=O)NS(=O)(=O)c1ccc(Cl)cc1 [chlorpropamide] | 0.48
